# Giardia killer: Giardia lamblia killing | Giardia lamblia trophozoite viability | activity change, % at 7.66 µM, hits read low | 340,000 tested, 0.15% active | AID 540267; in the data active = activity change below about -80%; inconclusive = between about -30% and that limit;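 note: parasites exposed to compound for two days anaerobically before the ATP read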
#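 Viability, read as ATP luminescence: trophozoites at 100 cells/well, compound added, 48 hrs anaerobic at 37 deg C, then 15-30 min room-temperature development before reading.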
# TDP1 cell CPT: DT40-hTDP1 cell growth loss with CPT | chicken DT40 Tdp1-/-;hTDP1 cells + 20 nM CPT, ATP luminescence, 48 h | Potency, µM (doses to about 46.2 µM), for inactives: top-dose activity change, negative = growth inhibition, usual class: inhibitors | 420,000 tested, 12% active | AID 686979; note: potency is the fitted concentration of half-maximal effect; nearly all actives have a fitted effect of over 55% in size
#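 Cell growth measured by CellTiter-Glo luminescence after a minimum 48 h, 37 C compound exposure with 20 nM CPT in Tdp1-knockout DT40 cells stably expressing hTDP1, seeded 400/well; qHTS titration format.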
# IL-1B inflam inh: inhibitors of inflammasome signaling (IL-1 beta secretion); THP-1 LPS/ATP IL-1B secretion, AlphaLISA, 16 h; stronger effect = lower value; activity change, % at 57.5 µM; AID 743279; 360,000 tested, 4.7% active; in the data active = activity change below about -50%; inconclusive = mostly about -30% to -49%
#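 Secreted IL-1B measured by AlphaLISA bead assay after 16 h compound exposure of THP-1 cells; compounds (final up to 57.5 uM) added 1 h before LPS (250 ng/mL) and ATP (1.25 mM) stimulation; lower signal means less secretion.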
# TDP1 cell noCPT: qHTS for Inhibitors of human tyrosyl-DNA phosphodiesterase 1 (TDP1): qHTS in cells in absence of CPT | DT40 Tdp1-/- hTDP1 cells, no CPT, ATP luminescence, 48 h | Potency, µM (series often up to 46.2 µM), inactives show top-dose activity change, negative = growth inhibition, actives largely listed as inhibitors | 420,000 tested, 15% active | AID 686978, 2013; note: potency is the fitted concentration of half-maximal effect; nearly all actives have a fitted effect of over 55% in size
#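 Growth of hTDP1-complemented DT40 Tdp1-knockout cells is measured by ATP luminescence after at least 48 hr compound exposure at 37 °C, with DMSO substituting for the 20 nM CPT used in the parallel screen.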
# ELG1 repair inh: inhibitors of ELG1-dependent DNA repair in HEK293T cells | AID 504467 | Potency, µM (doses to about 46.1 µM), for the others: at the highest dose activity change, negative = inhibition, actives largely listed as inhibitors | 330,000 tested, 2.3% active | HEK293T ELG1-luciferase reporter, luminescence, 16 h; DNA damage induced by 5-fluorouridine; note: potency is the fitted concentration of half-maximal effect; nearly all actives have a fitted effect of over 55% in size
#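 Quantitative HTS, concentration-response format. 2,000 cells/well co-treated with 5-fluorouridine and compound, 16 hr in 5% CO2 at 37 °C; ONE-Glo luminescence read after 30 min.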
# TDP1 block: TDP1 (human) enzyme inhibition; Q9NUW8; recombinant TDP1, AlphaScreen DNA substrate cleavage; Potency, µM (series often up to 130 µM), without a hit: at the highest dose activity change, negative = inhibition, usual class: inhibitors; 350,000 tested, 0.28% active; AID 485290; note: potency is the fitted concentration of half-maximal effect; nearly all actives have a fitted effect of over 40% in size
# Target sequence (Q9NUW8 whole entry, looked up): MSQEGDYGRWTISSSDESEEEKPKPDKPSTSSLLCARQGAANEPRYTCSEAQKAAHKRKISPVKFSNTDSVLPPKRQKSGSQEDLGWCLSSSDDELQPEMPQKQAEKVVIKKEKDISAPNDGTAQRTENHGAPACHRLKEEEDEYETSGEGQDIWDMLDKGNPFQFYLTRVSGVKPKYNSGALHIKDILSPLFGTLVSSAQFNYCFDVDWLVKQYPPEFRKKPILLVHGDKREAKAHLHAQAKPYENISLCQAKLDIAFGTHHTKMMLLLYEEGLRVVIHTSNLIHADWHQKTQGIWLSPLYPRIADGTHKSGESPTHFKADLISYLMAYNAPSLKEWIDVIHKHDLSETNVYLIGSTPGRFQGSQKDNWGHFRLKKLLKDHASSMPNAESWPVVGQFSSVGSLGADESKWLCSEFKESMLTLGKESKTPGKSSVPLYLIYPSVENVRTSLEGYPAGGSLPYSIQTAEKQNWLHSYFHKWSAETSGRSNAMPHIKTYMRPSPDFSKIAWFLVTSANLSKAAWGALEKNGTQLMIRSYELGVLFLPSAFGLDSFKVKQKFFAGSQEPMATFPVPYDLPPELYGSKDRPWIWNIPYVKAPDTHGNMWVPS
#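 Compounds were preincubated with Tdp1 (1 nM final) for 15 min at room temperature before substrate (15 nM final) started a 5 min reaction; beads (10 ug/ml final) were then added for 10 min before AlphaScreen detection.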
# Numbers without * were called inactive; ? = inconclusive; . = no result shown; [ ] = dose if it differs, or a comment. Most compounds without a hit are left out; they make up all but 19% or so of the library. Unless noted, calls come from the whole dose curve; as a rule, active = well fitted curve in the direction sought with a large enough effect; inconclusive = small, poorly fitted or top-dose-only effect, or another doubt; inactive = no such curve, though single readings can be large; an effect the other way counts as inactive or inconclusive. % is set by controls: 0 for no effect and ±100 for the full control effect.
SMILES,Giardia killer,TDP1 cell CPT,IL-1B inflam inh,TDP1 cell noCPT,ELG1 repair inh,TDP1 block
Cc1cc(Br)cn2c(Cc3ccccc3)c(-c3ccco3)nc12,.,?,-19,?,.,.
Cc1ccc2c(CN3CCN(S(=O)(=O)c4ccc5c(c4)OCCO5)CC3)cc(=O)oc2c1C,16,?,28,?,15µM*,-3%
CCC1C(=O)N(C)CCc2ccccc21 (stereo not drawn),16,2%,19,17%,?,4%
C[N+]1(C)CC[C@@H](OC(=O)[C@@](O)(c2ccccc2)C2CCCC2)C1,.,.,.,.,.,14%[21 µM]
COc1cccc(NC(=S)N(CCC(C)C)C2CCN(C(C)=O)CC2)c1,-20,-1%,14,-3%,1%,.
Cc1[nH]n(-c2ncc(-c3ccc(Cl)cc3)s2)c(=O)c1C(c1ccc(Cl)cc1)C(C#N)C#N (stereo not drawn),-6,-23%,?,?,?,10%
CSc1nc(N(C)C)nc(N2CC(=O)N(CCNS(=O)(=O)c3ccc(C)cc3)C2=N)n1,18,-2%,14,-25%,-12%,3%
CCOC(=O)c1c(C)nn(-c2ccc(NC(=O)c3c(C)noc3C)cc2)c1C,14,?,-14,?,?,.
O=C(CCc1ccccc1)NC(=S)NCc1ccco1,-9,12%,1,21µM*,6%,8%
COc1ccc([C@H]2C[C@H](O)[C@@H](n3cc(C4CC4)nn3)CN2C(=O)c2cccs2)cc1,.,11%,1,6%,.,.
C=CC[C@H](CC(=O)N(CCO)Cc1ccccc1)C(=O)N[C@@H](C)COC(=O)[C@@H](CC=C)Cc1ccc(F)cc1,-1,16µM*,-20,?,-19%,1%
COC(=O)c1cnc(Nc2nc(C(N)COCc3ccccc3)cs2)nc1C(F)(F)F (stereo not drawn),.,?,-25,15µM*,.,.
CC(C)(CNc1ccc([N+](=O)[O-])cc1C#N)N1CCOCC1,4,-4%,-18,-8%,-13%,-2%
CCCNC(=O)c1c(N)n(-c2ccc3c(c2)OCO3)c2nc3ccccc3nc12,2,8.2µM*,-22,15µM*,14%,-4%
COc1ccccc1NS(=O)(=O)c1ccc(NN=C2CCCC2)c([N+](=O)[O-])c1,1,18µM*,-7,16µM*,-18%,11%
N#C/C(=C/c1cccc([N+](=O)[O-])c1)C(=O)Nc1ccccc1O,17,3.7µM*,-7,?,-1%,.
Cc1cc(C)n(CCNC(=O)c2cc(COc3ccc4ncccc4c3)on2)n1,-5,21µM*,2,21µM*,?,.
COc1ccc(-c2nnc(SCC(=O)c3ccc[nH]3)o2)cc1,6,-18%,20,-22%,?,2%
NC1(C#Cc2ccc3oc(=O)c(-n4cc(-c5ccsc5)nn4)cc3c2)CCCCC1,?,8.2µM*,-99*,8.2µM*,-1%,-1%
CCn1c(CNC(=O)COc2ccc(C(C)C)cc2)nnc1SCC(=O)Nc1cc(F)ccc1C,-5,?,-5,?,?,2%
C=CC[C@@H]1C=C[C@H](O/N=C2\c3cc(OC)ccc3O[C@H](c3cccc(OC)c3)[C@H]2O)[C@H](CO)O1,.,.,.,.,.,7%[21 µM]
COCCCN(C(C)=O)c1nc(-c2ccc(OC)cc2)cs1,1,15µM*,26,?,-20%,4%
CCCCC(=O)NC(=S)NNC(=O)c1ccc(OC)cc1,-22,4.6µM*,205,3.3µM*,?,5%
CCOC(=O)/C=c1\s/c(=C\c2ccc3cc(OC)ccc3c2)c(=O)n1CC(=O)NCc1ccc2c(c1)OCO2,-6,6.5µM*,7,9.2µM*,?,-8%
O=C(NCCCCc1ccccc1)c1ccccc1Cl,-16,8%,?,2%,?,1%
SMILES,Giardia killer,TDP1 cell CPT,IL-1B inflam inh,TDP1 cell noCPT,ELG1 repair inh,TDP1 block
CC(=O)c1ccc(Nc2nc3c(S(=O)(=O)c4ccccc4)nnn3c3ccc(Cl)cc23)cc1,.,?,.,-26%,.,0%
O=C(/C=C/Sc1ccc(C(F)(F)F)cn1)c1ccccc1,13,2.9µM*,?,2.3µM*,21%,-3%
CCCCN1C(=N)N([C@@H](CCC)CN2CCC[C@H]2CN2C(N)=NC[C@H]2C(C)C)C[C@H]1[C@H](C)CC,7,-15%,-17,?,2%,-5%
CCCN(CCC)CCNC(=O)c1cc2c(=O)n(CC)c3ccccc3c2s1,32,-22%,-8,?,?,.
CN1CCCN(C(=O)CNC(=O)c2ccccc2Br)CC1,0,-14%,-3,22%,0%,1%
COc1ccc(C=NNC(=S)NN=Cc2ccc(OC)c(OC)c2)cc1OC,0,7.3µM*,-17,12µM*,.,.
CC(C)C(C)NC(=O)COc1ccc([N+](=O)[O-])cc1Cl (stereo not drawn),-9,8.2µM*,-8,?,0%,5%
COc1ccc(Cn2c(C)nc3ccc([N+](=O)[O-])cc3c2=O)cc1,2,?,3,21µM*,?,.
Cn1ncc(Cl)c1C(=O)NCC1CCCO1 (stereo not drawn),-7,-2%,-11,9%,3%,1%
O=C(NC1CC(=O)N(c2cccc(F)c2)C1)C(c1ccccc1)c1ccccc1 (stereo not drawn),.,?,.,?,.,-5%
COC(=O)C1=C(C(=O)OC)[C@@H]2N(Cc3ccccc3)c3ccccc3[C@@]23C[C@@H](C(=O)OC)N(C(=O)c2cccs2)C3=N1,6,21µM*,45,?,0%,20%[12.3 µM]
Cc1nc2ccc(NC(=S)NCc3ccccc3)cc2nc1C,-3,-26%,9,-28%,?,0%
COc1ccccc1N1CCN(c2nc(CNC(=O)c3ccccc3F)nc3ccccc23)CC1,.,?,.,8.2µM*,.,.
O=C(NC(=S)Nc1ccccc1)c1ccc(-c2ccccc2)cc1,-12,?,-7,18µM*,?,5%
Cn1nc(-c2ccc(OCC(=O)Nc3ccccc3)cc2)c2ccccc2c1=O,4,23µM*,-13,26µM*,?,6%
O=[N+]([O-])c1ccccc1S(=O)(=O)Nc1ccc(S(=O)(=O)Nc2nccs2)cc1,-27,?,-16,16µM*,-8%,.
CCN1C(=O)C(=Cc2cccc(OC)c2Oc2ccc([N+](=O)[O-])cc2[N+](=O)[O-])SC1=S,8,1.5µM*,-95*,1.5µM*,?,.
COc1ccc(Nc2nc3ccc(C)cc3nc2-n2nc(C)cc2C)cc1Cl,.,1%,.,-6%,.,0%
CCN(CC)C(=O)C1CCCN(C(=O)c2cc(COc3ccc4ncccc4c3)on2)C1 (stereo not drawn),6,16µM*,-7,5.8µM*,?,6%

# Screens deposited in PubChem by National Center for Advancing Translational Sciences (NCATS).
